About 83,000 compounds went through this panel and 20% of them were active in at least one assay; those are over-represented in the sample as a whole.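 In brief: 96-well plates, 48 h treatment, single concentration, percent growth endpoint.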 Active and inactive are the calls of the source. The calls were made as follows: active = growth percent below 10; inactive = the rest.
The molecules below were run on NCI-H23 lung (assay: NCI-60 one-dose screen, 48 h (100 = growth as untreated, 0 = no growth, -100 = all killed)). Details: 10 µM unless noted.

| Structure (SMILES) | growth |
| --- | --- |
| C=C1C(=O)O[C@H]2[C@H]1CC/C(COC(=O)C(=O)c1c[nH]c3ccccc13)=C\CC[C@@]1(C)O[C@@H]21 | -42.8% (active) |
| S=C(c1ccc2c(c1)OCO2)N1CCN(c2ccccc2Cl)CC1 | 101% (inactive) |
| CC(C)(C)CC(C)(C)Nc1c(-c2ccncc2)nc2cnccn12 | 99.2% (inactive) |
| COCCN(C(=O)c1ccc(F)cc1F)c1c(N)n(Cc2ccccc2)c(=O)[nH]c1=O | 95.4% (inactive) |
| Cc1ccc(N(C(=O)CCc2c[nH]c3ccccc23)[C@H](C(=O)Nc2ccc(Cl)cc2)c2cccc([N+](=O)[O-])c2)cc1 | 92.8% (inactive) |
| COC(=O)c1c2c(c(C)[n+]([O-])c1C)C(=O)C(NCc1ccc(F)cc1)=CC2=O | 31% (inactive) |
| COc1ccc(Cl)cc1NC(=O)C(Br)C(Br)C(=O)O (configuration not stated) | 67% (inactive) |
| O=C1Nc2ccccc2/C1=C/c1cn(C(=O)c2c(Cl)cccc2Cl)c2ccccc12 | 56.9% (inactive) |
| COC(=O)/C=C1\S/C(=N\NS(=O)(=O)c2ccc(C)cc2)N(c2ccccc2)C1=O | 102% (inactive) |
| CCCCCCCC/C=C\CCCCCCCCOc1ccccc1CC(=O)NCC[N+](C)(C)C | 65.5% (inactive) |
| NC(=S)Nc1cccc(O)c1 | 90.6% (inactive) |
| CCCCCS(=O)(=O)Nc1ccc(C(=O)O)cc1 | 102% (inactive) |
| CCCCCCCCCOc1c(OC)cc(C2CC(=O)Nc3c2c(C)nn3-c2nc3ccccc3[nH]2)cc1OC (configuration not stated) | -50% (active) |
| C=C1C(=O)O[C@H]2[C@H]1CC/C(CNC(=O)/C=C/c1ccc(Cl)cc1Cl)=C\CC[C@@]1(C)O[C@@H]21 | -61.2% (active) |
| NNC(=O)c1nc(N)n(-c2ccc(S(N)(=O)=O)cc2)n1 | 97.2% (inactive) |
| C(=N\Nc1ncc(-c2cc3cc4c(cc3o2)OCO4)s1)/c1ccco1 | 20.9% (inactive) |
| O=C(/C=C/c1cccc(O)c1)c1cccc(-n2cc(-c3ccc4ccccc4c3)[nH]c2=O)c1 | 28.2% (inactive) |
| COc1cc(Cn2ncc3ccc(NC(=O)c4cc5ccccc5oc4=N)cc32)cc(OC)c1OC | 80.8% (inactive) |
| O=C(CC(SCc1ccccc1)c1ccccc1)c1ccccc1 (configuration not stated) | 84.6% (inactive) |

| Structure (SMILES) | growth |
| --- | --- |
| CCOc1ccccc1-c1cc(-c2cccs2)c(C#N)c(=O)[nH]1 | 86.1% (inactive) |
| N#CC1=C(NC=O)Oc2c(ccc3ccccc23)C1c1ccccc1 (configuration not stated) | 38.5% (inactive) |
| COc1cc(C2CC(c3cc(OC)c(OCCCOc4ccc(-n5c(/C=C/c6ccccc6)nc6ccccc6c5=O)cc4)c(OC)c3)=NO2)cc(OC)c1OC (configuration not stated) | 112% (inactive) |
| O=C1Nc2ccc(F)cc2C12Nc1cc(Cl)ccc1S2 (configuration not stated) | 80.1% (inactive) |
| CCN(CC)CCN1C(=O)c2c(c(C)c3c(oc4cc(O)ccc43)c2C)C1=O | 92.7% (inactive) |
| O=C(O)c1ccc2c(c1Cl)C(=O)c1ccccc1C2=O | 93.4% (inactive) |
| CN(c1ccccc1)c1ccc2c(c1)OCCC21CC1Nc1cnccc1C(=O)O (configuration not stated) | 95.4% (inactive) |
| CC1O[C@@H](OC2[C@H](OC(=O)/C=C/c3ccc(O)c(O)c3)C(COC3O[C@H](C)C(O)C(O)[C@@H]3O)O[C@@H](OCCc3ccc(O)c(O)c3)[C@H]2O)[C@@H](O)C(O)[C@H]1O (some centres not stated) | 101% (inactive) |
| O=C(CSc1nnc(-c2ccc(NC(=O)c3cccnc3)cc2)o1)Nc1cccc(Br)c1 | 92.8% (inactive) |
| CCN1C(=O)N(CC)C2Nn3c(s/c(=C\c4ccc(Cl)cc4Cl)c3=O)=NC21 (configuration not stated) | 43.1% (inactive) |
| COc1ccc(/C=N/C2=C(C#N)C(c3ccc(OC)cc3)c3ccc4ccccc4c3O2)cc1 (configuration not stated) | 75.5% (inactive) |
| CCOC(=O)C/C(C)=N\NC(=O)c1ccncc1 | 101% (inactive) |
| COC(=O)[C@H](CSC)N(C)C(=O)[C@@H]1CSSC[C@@H](NC(=O)c2nc3ccccc3cc2O)C(=O)NCC(=O)N1C | 84.9% (inactive) |
| COc1ccc2[nH]c(O)c(C(=Nc3ccc(N(C)C(=O)CN4CCN(C)CC4)cc3)c3ccccc3)c2c1 | 21.2% (inactive) |
| O=[N+]([O-])c1ccc(N2c3ccncc3Sc3ccncc32)cc1 | 102% (inactive) |
| COc1ccc(CNC(=O)C(O)C(Cc2ccccc2)NC(=O)c2[nH]c3ccccc3c(=O)c2C)cc1OC (configuration not stated) | 102% (inactive) |
| N#C/C(=C/C=C/c1cccc(Cl)c1)S(=O)c1ccccc1 (configuration not stated) | -43.6% (active) |
| COC(=O)[C@]12CC[C@@H](C)[C@H](C)[C@@H]1C1=CC[C@@H]3[C@@]4(C)C(C=O)=C[C@@](C)(COC(C)=O)C4=CC[C@@]3(C)[C@]1(C)CC2 | 7.56% (active) |

Source: PubChem BioAssay (NCI)
